# GPR151 ag – activators of human GPR151, primary screen, cell-based, PathHunter beta-arrestin, luminescence | activation, % at 11.2 µM | AID 1508602, 2020 | PathHunter beta-arrestin GPR151 cells | 650,000 compounds, 1% hits; in the data active = activation above about 4.9%;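 also: 0% = median of compound wells and 100% = cells with positive control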
# Target sequence (Q8TDV0 whole entry, looked up): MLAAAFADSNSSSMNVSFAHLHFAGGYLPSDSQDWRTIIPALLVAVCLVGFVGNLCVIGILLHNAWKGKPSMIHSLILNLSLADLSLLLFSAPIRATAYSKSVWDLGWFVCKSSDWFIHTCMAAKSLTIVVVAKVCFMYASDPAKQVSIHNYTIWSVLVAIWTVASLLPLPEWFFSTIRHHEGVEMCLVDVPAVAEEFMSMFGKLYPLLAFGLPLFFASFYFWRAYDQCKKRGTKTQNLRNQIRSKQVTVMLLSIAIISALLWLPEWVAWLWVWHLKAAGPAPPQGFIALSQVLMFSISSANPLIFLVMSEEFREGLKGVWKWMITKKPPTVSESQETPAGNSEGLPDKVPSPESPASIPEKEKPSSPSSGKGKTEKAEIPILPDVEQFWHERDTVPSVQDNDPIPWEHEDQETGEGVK
# MITF primary – MITF inhibitors, primary screen, biochemical, AlphaScreen, human | inhibition, % at 2.6 µM | Microphthalmia-associated transcription factor (Homo sapiens), O75030 | AlphaScreen MITF homodimerization, bead proximity signal | 650,000 compounds, 0.91% hits; in the data active = inhibition above about 50%;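 also: 0% = vehicle wells with protein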
# FBW7 act – FBW7 E3 ligase activators, primary screen, biochemical, AlphaScreen, human; normalized activity (activation), % at 26.1 µM; 650,000 compounds, 0.13% hits; AlphaScreen FBW7–phospho-cyclin E peptide binding, activator screen; F-box/WD repeat-containing protein 7 (Homo sapiens), Q969H0; in the data active = normalized activity above about 1.9%;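 also: purified mutant Fbw7 with reduced substrate affinity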
# TEAD-YAP block – TEAD-YAP interaction inhibition, primary screen, TEAD-YAP interaction inhibitor project, luminescence, HEK-TIYL cells; AID 1259422, 2018; TEAD-Gal4/YAP UAS-luciferase luminescence; 640,000 compounds, 1.4% hits; inhibition, % at 9.12 µM; in the data active = inhibition above about 32%;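 also: 0% = median of test compound wells and 100% = reference inhibitor wells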
# MITF inh conf – MITF inhibitors, retest of hits, confirmation, biochemical, AlphaScreen, triplicate | AlphaScreen MITF homodimerization, biotin/His-MITF beads | 4,700 compounds, 16% hits | shares compounds with MITF primary | inhibition, % at 2.6 µM | AID 1259372, 2018;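 active = inhibition above a cutoff derived from the DMSO control wells, cut at about 28% in these data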;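 also: 0% = MITF dimer wells with DMSO only; inhibitors lower the bead chemiluminescence by keeping MITF from dimerizing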
# AS interf DR – AlphaScreen optical interference compounds, dose response, counter-screen, biochemical, HTS; shares compounds with MITF primary; AlphaScreen optical interference counterscreen, cell-free; IC50, µM; 480 compounds, 6% hits; call rule not given here
# AS interf ctr – AlphaScreen optical interference compounds, counter-screen for MITF inhibitor project, biochemical, triplicate. shares compounds with MITF primary. LysRS AlphaScreen counterscreen, signal interference. inhibition, % at 2.6 µM. 4,700 compounds, 7.6% hits. AID 1259376, 2018;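 active = inhibition above a cutoff derived from the DMSO control wells, cut at about 30% in these data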
# * hit, by the source's call; . = not tested or not shown. Most compounds without a hit are left out; they make up all but 3.5% or so of the library.
SMILES,GPR151 ag,MITF primary,FBW7 act,TEAD-YAP block,MITF inh conf,AS interf ctr,others
COc1ccc(/C=C\C(=O)Nc2c3c(nn2-c2cccc(Cl)c2)CSC3)cc1OC,-0.3,-9.2,-0.1,-13.4,.,.,
C=CCNC(=O)C1CCCN1C(=O)NC1CCCCC1 (stereo not given),0.6,66.2*,0.2,9.5,4.5,10.0,
O=C(COc1ccc(Br)cc1)NCc1nc(-c2ccc(Cl)cc2)no1,0.4,56.3*,-0.2,-5.9,-17.0,-6.3,
Cc1sc(C)c(CNC(C)C)c1CNC(C)C,-0.8,8.0,0.1,3.8,.,.,
O=S(=O)(c1ccc(F)cc1)N1CCN(Cc2c(F)cccc2F)CC1,0.3,77.3*,0.2,8.6,16.1,-2.7,
CC(=O)c1ccc(-c2ccc(/C=C/[N+](=O)[O-])o2)cc1,0.1,69.1*,-0.1,-11.9,55.6*,31.4*,
CC1=C(C(=O)O)C2(CCC(C)CC2)OC1=O (stereo not given),-0.8,13.5,0.8,2.5,.,.,
O=c1nc2n(c3c1oc1ccc(Br)cc13)Cc1ccccc1-2,0.1,6.1,-0.1,0.5,.,.,
Cc1ccccc1OCC(=O)Nc1ccc(Cl)c(-c2nc3ccccc3[nH]2)c1,-0.3,4.1,1.0,3.5,.,.,
COc1ccc(/C=C/C(=O)C(C)(C)O)cc1,1.7,58.2*,0.1,-6.9,-4.0,6.3,
O=C(Nc1cc([N+](=O)[O-])ccc1C(=O)NCCc1ccccc1)c1ccccc1,0.0,66.9*,-0.1,-22.9,7.0,12.9,
COc1ccc(Br)cc1CN1CCN(S(=O)(=O)c2ccc(F)cc2)CC1,-1.3,58.9*,0.0,9.3,0.9,10.5,
C=CCOc1cccc(C(=O)NCC2Cc3cccc(-c4cncc(C(N)=O)c4)c3O2)c1 (stereo not given),0.5,9.8,0.0,5.3,.,.,
COc1cc(CN2CCN(Cc3ccccc3[N+](=O)[O-])CC2)cc(OC)c1O,1.3,59.6*,0.0,-0.3,-2.3,5.8,
Cc1ccc(S(=O)(=O)N2CCn3cccc3C2c2ccc(F)cc2)cc1 (stereo not given),-0.1,2.5,-0.4,-4.0,.,.,
COc1cccc(OC)c1C(=O)NCc1nc(-c2ccc(C)cc2)no1,3.1,6.1,-0.1,8.8,.,.,
N#Cc1cccc(NC(=O)CSc2nncs2)c1,-0.6,52.7*,-0.1,-14.2,5.6,11.0,
CC(Sc1nnc(-c2ccc([N+](=O)[O-])cc2)o1)C(N)=O (stereo not given),-0.2,68.7*,-0.4,4.0,5.3,20.5,
CCCCCOC(=O)C1=C(C)NC2=C(C(=O)CC(C)(C)C2)C1c1ccccc1I (stereo not given),1.8,60.6*,0.0,3.9,-0.4,16.6,
Cc1cc(NC2CCCCC2)nc(-c2ccccc2O)n1,-0.5,79.5*,0.5,-3.1,-16.2,-7.5,
C=CCNC(=O)N1CCN(Cc2nc3ccccc3n2Cc2ccccc2)CC1,1.8,78.5*,-0.4,-12.7,-4.4,13.5,
CC(=C/C(=O)O)/C=C/c1ccco1,0.9,68.0*,-0.1,-2.1,-25.3,-26.4,
CCOc1ccccc1OCCN1CCN(c2ccccc2OC)CC1,-1.5,89.0*,1.2,10.4,3.9,25.3,
COc1cc(CN2CCN(Cc3cccc(C)c3)CC2)c([N+](=O)[O-])cc1OC,-0.3,72.6*,-0.1,-0.2,2.1,11.2,
CCCNc1nc(Nc2nc3ccccc3n2C)nc2c1ncn2-c1ccsc1,-1.2,2.8,-0.2,7.8,.,.,
SMILES,GPR151 ag,MITF primary,FBW7 act,TEAD-YAP block,MITF inh conf,AS interf ctr,others
CCOC(=O)c1ccc(NCc2cc(Cl)ccc2O)cc1,-0.8,-8.6,0.0,4.4,.,.,
CCCCNCCOc1ccccc1F,-1.0,64.5*,-0.2,2.8,-3.8,-6.8,
CCOC(=O)C1=C(C)N(CCOC)C(=O)/C1=C\c1cccs1,-0.7,4.2,-0.9,4.0,.,.,
CC(=O)c1ccc(OCCCN2CCN(C)CC2)cc1,0.0,36.8,-0.3,0.6,.,.,
CCOc1ccc(C(=O)NCC2(c3cccs3)CC2)cc1,1.1,51.8*,-0.1,-33.6,-6.6,-6.6,
Cc1ccc(COc2ccc(/C=N/N=C3\NC(=O)C(CC(=O)O)S3)cc2)cc1 (stereo not given),-0.4,52.8*,-0.1,-14.9,35.1*,12.2,AS interf DR=>6.48
O=C(CN1CCCCC1)Nc1c2c(nc3c1CCC3)CCCC2,0.9,71.3*,-0.1,5.1,0.9,-3.5,
CC(=O)c1ccc(-n2c(C)cc(/C=C(/C#N)C(=O)NCc3ccccc3)c2C)cc1,0.2,3.7,-0.1,-18.1,.,.,
COc1cc(OC)cc(C(=O)N2CCN(Cc3ccc(C(F)(F)F)cc3)CC2)c1,-0.3,52.1*,0.4,5.6,20.8,12.5,
Cc1ccc(COc2ccc3c4c(c(=O)oc3c2)CCCC4)cc1,-0.6,10.2,0.1,-19.1,.,.,
O=S(=O)(c1cccs1)N1CCN(CCO)CC1,1.4,-2.0,0.0,6.8,.,.,
CCNc1ccc(C(=O)OCC(=O)OC(C)(C)C)cc1[N+](=O)[O-],0.1,5.0,-0.3,-1.3,.,.,
O=C(CCCN1C(=O)c2ccccc2C1=O)Nc1ccc(I)cc1,1.3,14.3,0.4,12.1,.,.,
C=C(C)CN(CC)C(=O)C1CCN(Cc2cc(OC)c(OC)c(OC)c2)CC1,0.9,56.3*,0.1,4.9,10.4,14.2,
COc1cccc(CN2CCC(N3CCN(c4ccccc4OC)CC3)CC2)c1,-2.7,56.5*,0.0,2.7,-3.6,-3.1,
Cc1cc([N+](=O)[O-])cc(C)c1OCC(=O)NN,-1.1,-2.6,-0.1,-1.4,.,.,
Cc1cc(NCCO)nc(Nc2ccc(-n3ccnc3)cc2)n1,-0.1,16.5,0.0,28.0,.,.,
COc1nc(OC)nc(N2CCC(C(=O)NCC#N)CC2)n1,1.0,-14.6,-0.3,-6.8,.,.,
O=C(NCc1ccccc1)C1CN(Cc2ccccc2)CCN1C(=O)NCc1ccco1 (stereo not given),2.6,6.7,0.2,10.9,.,.,
CCc1ccc(-n2c(=S)sc3c(=O)n(-c4ccccc4OC)c(SC)nc32)cc1,0.1,-6.2,0.1,5.5,.,.,
CC(=O)Nc1ccc(NC(=O)CN2CCN(C)CC2)cc1,-0.8,1.7,0.5,-23.9,.,.,
COc1ccc(CN2CCN(C(=O)c3ccncc3)CC2)c(OC)c1,0.0,60.1*,-0.5,-16.0,17.2,-4.5,
COc1ccc(CN2CCN(Cc3ccc(Cl)cc3)CC2)c(OC)c1,0.1,61.0*,-0.2,-18.9,0.6,9.1,
